Laboratory results: publication PMC8769072, “Proteome‐scale mapping of binding sites in the unstructured regions of the human proteome” (Molecular Systems Biology, 2022)

B1: ARNTL2, Q8WYA1 (peptide)
chain: SAMSVPGMSTGTVLGA
B2: ANTXR1, Q9H6X2 (peptide)
chain: PSAPTPPIPSPPSTLP
B3: CHD7, Q9P2D1 (peptide)
chain: PTAPPLQPHPGLHHQS
B4: GUCY1B2, O75343 (peptide)
chain: VQPSAPEHSSLASWLL
B5: GPRC5B, Q9NZH0 (peptide)
chain: EMAVVLNGGTIPTAPP
B6: SALL1, Q9NSC2 (peptide)
chain: SGMVTNSVPTASSSVL
B7: ABHD12, Q8N2K0 (peptide)
chain: VALEHERAAAAGSSSS
B8: AHNAK2, Q8IVF2 (peptide)
chain: VSAPGRSIEASVDVPA
B9: ATOH8, Q96SQ7 (peptide)
chain: APSAPPAPPAPPESTV
B10: BEST1, O76090 (peptide)
chain: PLEPSAPSKLHSVTGI
B11: SP4, Q02446 (peptide)
chain: STMPESPSSSTTATTT
B12: LRRFIP1, Q32MZ4 (peptide)
chain: EEQAGTVASAPLGHSD
B13: DENND1A, Q8TEH3 (peptide)
chain: PTLQPSAPQQARDPFE
B14: CCDC168, Q8NDH2 (peptide)
chain: LSRTFLSIPSAPPLYL
B15: GRM1, Q13255 (peptide)
chain: ASGSSVPSSPVSESVL
B16: PIP4P1, Q86T03 (peptide)
chain: AGPGGGLTPSAPPYGA
B17: RTTN, Q86VV8 (peptide)
chain: DAASSSGSSSHAHVNS
B18: ZFP36, P26651 (peptide)
chain: LAGPSLSSSSFSPSSS
B19: PHC3, Q8NDX5 (peptide)
chain: MDTEPNPGTSSVSTTT
B20: TSC22D2, O75157 (peptide)
chain: PSVPSVSTTSVTMPNV
B21: KMT2D, O14686 (peptide)
chain: KPSAPPAPELNNSLHP
B22: SRCAP, Q6ZRS2 (peptide)
chain: NLSLTPSAPSLTLEAG
B23: TACC2, O95359 (peptide)
chain: PSAAEHIVSPSAPAGD
B24: ZFHX4, Q86UP3 (peptide)
chain: PSAPPQVQLPVSLDLP
B25: NPIPA3, F8WFD2 (peptide)
chain: EALLTPLPPSAPPSVD
B26: EPHA2, P29317 (peptide)
chain: LPSTSGSEGVPFRTVS
B27: ESR1, P03372 (peptide)
chain: QSHLATAGSTSSHSLQ
B28: PKNOX2, Q96KN3 (peptide)
chain: VPSAPIDPQAQLEADK
B29: ARAP2, Q8WZ64 (peptide)
chain: SGSVQTSSPPQLETVR
B30: ATP10D, Q9P241 (peptide)
chain: GAMAVTANPPSNPYWI
B31: SS18, Q15532 (peptide)
chain: MPSSSHGSMGGYNHSV
B32: SAMD4A, Q9UPU9 (peptide)
chain: SSVPTTINTIGTSTST
B33: PRDM2, Q13029 (peptide)
chain: SSSSPSPPPLSAISSV
B34: SYNE2, Q8WXH0 (peptide)
chain: DRASSSSGTIVQEAYG
B35: GPR179, Q6PRD1 (peptide)
chain: SLQNQQNAHTSRMLQV
B36: GGA3, Q9NZ52 (peptide)
chain: DAPLLQPSAPSSSSSQ
B37: CDH3, P22223 (peptide)
chain: ANTDPTAPPYDTLLVF
B38: SUFU, Q9UMX1 (peptide)
chain: GPTAPPAPGPTAPPAF
B39: BSN, Q9UPA5 (peptide)
chain: HDATASSSSAAATVRA
B40: HIPK2, Q9H2X6 (peptide)
chain: AASTSVTAGWGDVASS
B41: SSFA2, P28290 (peptide)
chain: LTPTAPSRTGSVQTPP
B42: WBP1, Q96G27 (peptide)
chain: PLTASSEQTAASSSSS
B43: SAP130, Q9H0E3 (peptide)
chain: TVPSHSSHATAVTTSN
B44: SPTBN4, Q9H254 (peptide)
chain: EHAEIARWGQTLPTTS
B45: KIAA0408, Q6ZU52 (peptide)
chain: HVSNDASSSVAESSSP
B46: MGAM2, Q2M2H8 (peptide)
chain: DSTVHTSATAPTYIAN
B47: MEX3B, Q6ZN04 (peptide)
chain: SASSSASSSASSSSVV
B48: NXF1, Q9UBU9 (peptide)
chain: AMPAPTPSSSPVPTLS
B49: SIX4, Q9UIU6 (peptide)
chain: LSNSESKATSSLMMLD
B50: KAT6A, Q92794 (peptide)
chain: DVPSVSDHSQQVVDSG
B51: KLF12, Q9Y4X4 (peptide)
chain: TVITSVSSASSSSTVL
B52: TET1, Q8NFU7 (peptide)
chain: SLMPSAPHPVKEASPG
B53: CBX6, O95503 (peptide)
chain: LLPETVSPSAPSWREP
B54: UBAP1, Q9NZ09 (peptide)
chain: VPNMPSAPQAYSELQM
B55: TTLL5, Q6EMB2 (peptide)
chain: MPIVMARDLEETASSS
B56: MAP3K1, Q13233 (peptide)
chain: GPSSSTTTTTTTTEQP
B57: YLPM1, P49750 (peptide)
chain: GSIVRPSAPPARSSVP
B58: ING3, Q9NXR8 (peptide)
chain: SSSSSLSSASSSSTVV
B59: MAGEE1, Q9HCI5 (peptide)
chain: AYEGPSTSVVPTPDEG
B60: POM121, Q96HA1 (peptide)
chain: SFGINVATPGSSTTTG
B61: BSN, Q9UPA5 (peptide)
chain: DASSQTRMVHASASTS
B62: MARK1, Q9P0L2 (peptide)
chain: MSVSSISSAGSSVASA

biological target: USP7 53-206, Q93009
Sequence (Q93009 53-206): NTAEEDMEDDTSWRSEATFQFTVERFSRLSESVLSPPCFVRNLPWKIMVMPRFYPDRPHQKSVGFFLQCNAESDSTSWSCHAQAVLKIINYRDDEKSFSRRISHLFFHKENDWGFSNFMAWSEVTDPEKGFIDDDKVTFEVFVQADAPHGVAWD

Selected by phage display, active:
B1 confidence 2
B6 confidence 4
B7 confidence 3
B8 confidence 2
B11 confidence 3
B15 confidence 4
B17 confidence 3
B18 confidence 2
B19 confidence 2
B20 confidence 4
B26 confidence 2
B27 confidence 3
B29 confidence 2
B31 confidence 2
B32 confidence 2
B33 confidence 2
B34 confidence 2
B35 confidence 2
B39 confidence 4
B40 confidence 2
B42 confidence 2
B43 confidence 4
B44 confidence 2
B45 confidence 3
B47 confidence 4
B48 confidence 2
B49 confidence 2
B50 confidence 3
B51 confidence 4
B55 confidence 3
B56 confidence 3
B58 confidence 2
B59 confidence 4
B60 confidence 3
B61 confidence 3
B62 confidence 3

biological target: TSG101 1-145, Q99816
Sequence (Q99816 1-145): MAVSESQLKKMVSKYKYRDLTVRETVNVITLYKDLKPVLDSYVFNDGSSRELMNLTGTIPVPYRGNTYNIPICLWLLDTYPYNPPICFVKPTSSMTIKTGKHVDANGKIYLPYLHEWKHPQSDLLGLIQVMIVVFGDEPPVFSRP

Selected by phage display, active:
B2 confidence 2
B3 confidence 4
B4 confidence 4
B5 confidence 4
B9 confidence 3
B10 confidence 3
B12 confidence 4
B13 confidence 2
B14 confidence 2
B16 confidence 3
B21 confidence 3
B22 confidence 3
B23 confidence 2
B24 confidence 2
B25 confidence 3
B28 confidence 2
B30 confidence 2
B36 confidence 2
B37 confidence 2
B38 confidence 2
B41 confidence 4
B46 confidence 3
B52 confidence 3
B53 confidence 3
B54 confidence 3
B57 confidence 2
